“And” between values parts separate entries of the source, which are not always exact repeats. Identical values can stand only once. Values without a mark were called inactive. Records with an inconclusive call do not appear. The source made the active and inactive calls. Unless noted, the call rests on the fitted dose curve; in most records, active means well fitted curve in the direction sought with a large enough effect; inconclusive means small, poorly fitted or top-dose-only effect, or another doubt; inactive means no such curve, though single readings can be large; an effect the other way counts as inactive or inconclusive.

The nature of test [1]: qHTS Assay for Identifying Gametocytocidal Compounds (AID 743244).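 Further: on the % scale 0 is the no-effect control and ±100 the full control effect; actives lower the fluorescent signal which means gametocytes are killed.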 Particulars: P. falciparum 3D7 stage III-V gametocytes, alamarBlue, 72 h; max response: active compounds read low. The essentials: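 Stage III–V gametocytes of P. falciparum 3D7 were seeded at 20,000 cells/well onto pre-dispensed compounds. After 72 h, 37 °C, 5% CO2, alamarBlue was added for another 24 h.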
In general terms: In qHTS, concentration-response curves come from the screen itself.

A short description of test [2]: qHTS assay for measurement of the activity of small molecule inhibitors on Zika virus induced Caspase-3 activity in human iPSC derived neural progenitor cells (hNPCs) (AID 1224857). Further: nearly all actives have a fitted effect of over 65% in size. Further: potency means the concentration at half of the fitted maximal effect. Particulars: hNPCs ZIKV-induced caspase-3/7, Caspase-Glo luminescence, 6 h; series mostly up to 45.7 µM. In a few lines:
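Values are percent inhibition of virus-induced caspase-3/7 signal, scaled between uninfected cells and ZIKV-infected cells. Infection used 2 FFU/cell for 6 h after 1 h compound exposure.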

The nature of test [3]: qHTS assay for measurement of the activity of small molecule inhibitors on Zika virus induced Caspase-3 activity in human astrocytoma cells (AID 1224859).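 Further: plate controls were ZIKV-infected untreated cells for no effect and uninfected cells for full effect.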 To be noted: SNB-19 ZIKV-induced caspase-3/7, luminescence, 6 h; series mostly up to 45.7 µM. The essentials: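 Compound added 1 h pre-infection; ZIKV 2 FFU/cell on SNB-19 cells, 6 h, 37 C/5% CO2. Caspase-Glo 3/7 luminescence; values as % inhibition of ZIKV-induced caspase activity.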

Test [4] can be described thus: qHTS assay to identify small molecule inhibitors of chordoma cells - UCH-1 (AID 1259355). Further: on the % scale 0 is the no-effect control and ±100 the full control effect; nearly all actives have a fitted effect of over 55% in size. Particulars: UCH-1 chordoma viability, CellTiter-Glo, 48 h, combination, with auranofin plus four topoisomerase inhibitors; series mostly up to 46.1 µM. In a few lines: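 Screening used approved and investigational drugs in 15-point titration against 800 seeded cells per well. A fixed combination of auranofin with camptothecin, doxorubicin, rubitecan and topotecan followed compound addition, and growth was scored by CellTiter-Glo after 48hr.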

Test [5] can be described thus: qHTS assay to identify small molecule inhibitors of chordoma cells - UCH-2 (AID 1259356). Further: on the % scale 0 is the no-effect control and ±100 the full control effect. To be noted: UCH-2 chordoma viability, CellTiter-Glo ATP luminescence, 48 h; series mostly up to 46.1 µM.
Test [6] can be described thus: P-glycoprotein substrates identified in KB-8-5-11 adenocarcinoma cell line, qHTS therapeutic library screen (AID 1346987). Further: on the % scale 0 is the no-effect control and ±100 the full control effect; nearly all actives have a fitted effect of over 65% in size. Particulars: KB-8-5-11 (P-gp overexpressing) viability, CellTiter-Glo, 72 h; series mostly up to 44.5 µM. In a few lines: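 Human cervical adenocarcinoma KB-8-5-11 cells, selected in colchicine to over-express P-gp and assayed without it, were exposed for 72 h to titrated compounds. An ATP-based luminescent viability signal gave AC50.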

Test [7] can be described thus: Natriuretic polypeptide receptor (hNpr1) antagonism - Pilot counterscreen GloSensor control cell line (AID 1347045; calls by dose curve; further: on the % scale 0 is the no-effect control and ±100 the full control effect). To be noted: HEK293 cGMP GloSensor cells, SNP-stimulated luminescence, 20 min; series mostly up to 38.3 µM. In a few lines: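 The SNP-driven cGMP luminescence signal (50 uM, 20 min, room temperature) was measured in GloSensor HEK293 control cells. Compounds were tested as a LOPAC titration series and preincubated for 30-50 min.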
Background: The purpose of a counterscreen is to sort out artefacts and off-target activity.

Test [8] concerns the target Atrial natriuretic peptide receptor 1 (Homo sapiens) (UniProt P16066). The test is described as follows: Natriuretic polypeptide receptor (hNpr1) antagonism - Pilot screen (AID 1347049; calls by dose curve;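 further: agonist-evoked cGMP luminescence read 20 min after hNppA addition; on the % scale 0 is the no-effect control and ±100 the full control effect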). To be noted: hNpr1 cells, antagonist mode cGMP read-out; series mostly up to 57.5 µM. The essentials: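 cGMP-sensor HEK293/hNpr1 cells, 1500/well, plated overnight at 37C. 2% GloSensor reagent, 2 h RT. Compound (23 nL pin transfer) 30 min RT, baseline luminescence pre-read. 0.1 nM hNppA, 20 min RT, post-read.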

Test [9] addresses Atrial natriuretic peptide receptor 2 (Homo sapiens) (UniProt P20594). Briefly: Natriuretic polypeptide receptor (hNpr2) antagonism - Pilot subtype selectivity assay (AID 1347050; calls by dose curve; further: on the % scale 0 is the no-effect control and ±100 the full control effect). To be noted: NPR2-expressing cells, cGMP antagonist-mode read-out; series mostly up to 38.3 µM. The essentials:
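Luminescence from a genetically encoded cGMP luciferase biosensor in hNpr2-expressing HEK293 cells is read before and 20 min after adding 1 nM hNppC. Test compounds, in interplate 1:5 titrations, are added 30-50 min ahead of the agonist.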

Test [10] is described as follows: NS1 protein of Zika virus - qHTS assay to identify small molecule inhibitors in human HEK 293 cells (AID 1347053).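 Further: plate controls were infected untreated cells for no effect and uninfected cells for full effect; nearly all actives have a fitted effect of over 55% in size.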 To be noted: HEK293 ZIKV MR766 infection, NS1 TR-FRET, 24 h; series mostly up to 46.1 µM. In a few lines: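 TR-FRET signal from two anti-ZIKV NS1 antibodies quantified NS1 in HEK 293 cells 24 h after MR766 infection at MOI = 0.5; compounds were added 1 h before virus. Uninfected cells and infected cells defined the NS1 normalization range.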

Sequence of Atrial natriuretic peptide receptor 1 (Homo sapiens) (P16066 whole entry, looked up): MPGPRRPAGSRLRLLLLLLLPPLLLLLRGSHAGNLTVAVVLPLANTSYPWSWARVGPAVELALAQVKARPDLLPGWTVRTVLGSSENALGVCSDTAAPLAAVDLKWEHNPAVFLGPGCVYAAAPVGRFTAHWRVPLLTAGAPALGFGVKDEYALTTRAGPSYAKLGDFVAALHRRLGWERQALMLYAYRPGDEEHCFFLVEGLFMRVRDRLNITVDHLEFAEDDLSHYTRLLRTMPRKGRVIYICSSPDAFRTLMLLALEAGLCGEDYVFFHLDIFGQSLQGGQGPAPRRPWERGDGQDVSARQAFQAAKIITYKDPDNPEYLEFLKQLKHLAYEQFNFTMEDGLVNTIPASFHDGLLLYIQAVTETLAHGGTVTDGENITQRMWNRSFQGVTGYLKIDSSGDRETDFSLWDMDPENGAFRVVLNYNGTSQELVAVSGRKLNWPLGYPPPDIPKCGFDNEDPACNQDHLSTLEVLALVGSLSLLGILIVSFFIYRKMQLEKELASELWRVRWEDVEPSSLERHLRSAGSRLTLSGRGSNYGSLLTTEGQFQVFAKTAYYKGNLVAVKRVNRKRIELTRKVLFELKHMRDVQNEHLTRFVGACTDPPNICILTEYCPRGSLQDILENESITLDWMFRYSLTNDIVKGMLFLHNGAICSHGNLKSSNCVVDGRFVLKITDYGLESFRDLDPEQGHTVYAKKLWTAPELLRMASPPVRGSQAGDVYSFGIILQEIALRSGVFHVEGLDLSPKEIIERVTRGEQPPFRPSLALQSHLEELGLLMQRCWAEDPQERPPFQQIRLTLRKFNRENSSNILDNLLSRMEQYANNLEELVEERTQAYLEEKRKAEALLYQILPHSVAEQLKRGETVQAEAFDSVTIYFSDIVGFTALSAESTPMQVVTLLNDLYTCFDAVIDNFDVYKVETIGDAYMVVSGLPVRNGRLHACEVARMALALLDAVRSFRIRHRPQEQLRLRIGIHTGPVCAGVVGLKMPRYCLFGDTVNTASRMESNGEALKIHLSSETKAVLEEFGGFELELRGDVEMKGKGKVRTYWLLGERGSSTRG
Sequence of Atrial natriuretic peptide receptor 2 (Homo sapiens) (P20594 whole entry, looked up): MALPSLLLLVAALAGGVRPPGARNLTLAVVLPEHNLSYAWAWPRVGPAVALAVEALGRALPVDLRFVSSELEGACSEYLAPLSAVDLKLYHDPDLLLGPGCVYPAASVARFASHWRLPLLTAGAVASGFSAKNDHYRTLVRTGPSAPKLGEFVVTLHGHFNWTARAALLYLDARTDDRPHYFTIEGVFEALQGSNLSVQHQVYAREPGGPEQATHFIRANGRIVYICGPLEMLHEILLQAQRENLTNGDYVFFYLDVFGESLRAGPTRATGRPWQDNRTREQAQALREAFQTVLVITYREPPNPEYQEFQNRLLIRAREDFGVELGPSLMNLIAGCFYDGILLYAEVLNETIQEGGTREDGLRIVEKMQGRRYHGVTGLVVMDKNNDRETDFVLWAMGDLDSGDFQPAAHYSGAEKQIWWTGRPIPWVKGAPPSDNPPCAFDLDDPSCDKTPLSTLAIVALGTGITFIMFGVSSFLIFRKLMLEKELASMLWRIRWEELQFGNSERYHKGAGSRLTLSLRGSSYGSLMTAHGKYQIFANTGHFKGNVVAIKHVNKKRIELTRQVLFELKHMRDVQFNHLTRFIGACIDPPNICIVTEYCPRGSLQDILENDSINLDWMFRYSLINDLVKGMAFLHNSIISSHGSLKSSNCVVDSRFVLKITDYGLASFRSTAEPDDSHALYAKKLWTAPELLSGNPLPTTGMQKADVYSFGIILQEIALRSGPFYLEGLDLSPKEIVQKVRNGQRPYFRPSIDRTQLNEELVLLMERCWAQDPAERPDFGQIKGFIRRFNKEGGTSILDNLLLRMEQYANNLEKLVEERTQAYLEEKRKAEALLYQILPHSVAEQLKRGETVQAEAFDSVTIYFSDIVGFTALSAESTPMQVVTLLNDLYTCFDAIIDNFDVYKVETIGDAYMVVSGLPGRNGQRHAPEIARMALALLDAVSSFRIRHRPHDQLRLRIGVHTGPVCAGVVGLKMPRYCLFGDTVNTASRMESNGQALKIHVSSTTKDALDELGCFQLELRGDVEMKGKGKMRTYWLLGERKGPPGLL

On to `CN=C(N)NCCC[C@H](N)C(=O)O`, for which the max response in test [1] was -7.79% and 5.96% and -18.7%. The Potency entry in [2], in test [4], in test [5], in test [6] and in test [10] was “inactive” throughout. Moreover, the outcome in test [3], in [7], in [8] and in test [9] was inactive.

Take `CCCCCN=C(N)N/N=C/c1c[nH]c2ccc(OC)cc12`: the Potency result in [2], in test [4], in [5] and in [6] was “inactive” each time. In addition, the result in test [3] was inactive.

For `CC(=O)NC(=O)c1ccccc1O`, the Potency result in test [2], in test [4], in test [5], in [6] and in test [10] was “inactive” throughout. Moreover, in test [3], the compound was called inactive.

For the compound `CNCCc1ccccn1`, the Potency entry in test [2], in test [4], in test [5], in test [6] and in [10] was “inactive” in each case. The outcome in [3] was inactive.

Consider `CCOC(=O)[C@@](C)(N)Cc1ccc(O)c(O)c1`, for which the Potency result in test [2], in test [4], in [5], in [6] and in test [10] was “inactive” in each case. For the same compound, the compound was called inactive in [3].

As to `OC[C@H]1O[C@@H](Oc2ccc(O)cc2)[C@H](O)[C@@H](O)[C@@H]1O`, the Potency entry in test [2], in test [4], in test [5], in test [6] and in test [10] was “inactive” throughout. Moreover, the compound was called inactive in [3].

For `C=C1c2cccc(O)c2C(O)=C2C(=O)[C@]3(O)C(O)=C(C(N)=O)C(=O)[C@@H](N(C)C)[C@@H]3[C@@H](O)[C@H]12`, the Potency entry in [2], in test [4], in test [5], in test [6] and in [10] was “inactive” throughout. For the same compound, the compound was called inactive in test [3].

Take `CC(=O)OC[C@H]1O[C@@H](n2ncc(=O)[nH]c2=O)[C@H](OC(C)=O)[C@@H]1OC(C)=O`: the Potency result in [2], in [4] and in [5] was “inactive” each time. In addition, the call in [3] was inactive.

On to `Cc1ccccc1OCC(O)CO` (configuration not stated), for which the max response in test [1] was -6.04%. The Potency result in [2], in test [4], in test [5], in test [6] and in test [10] was “inactive” throughout. In addition, the compound was called inactive in test [3].

On to `Cc1c(-c2ccccc2)oc2c(C(=O)OCCN3CCCCC3)cccc2c1=O`, for which, in test [1], the max response was 3.61%. In addition, the Potency entry in [2], in test [4], in test [5], in [6] and in test [10] was “inactive” in each case. Besides, the call in test [3] was inactive.

As to `CC(=C(CCOC(=O)C(C)C)SSC(CCOC(=O)C(C)C)=C(C)N(C=O)Cc1cnc(C)nc1N)N(C=O)Cc1cnc(C)nc1N`, the max response in test [1] was -5.02%. Moreover, the Potency in test [2] is 11.2 µM (active). Besides, in test [3], the outcome was inactive. Moreover, the Potency result in test [4], in test [5], in test [6] and in test [10] was “inactive” throughout.

As for `Cc1cc(C)cc(OCC2CNC(=O)O2)c1` (configuration not stated), in [1], the max response is -6.82%. Also, the Potency result in test [2], in [4], in test [5], in test [6] and in test [10] was “inactive” throughout. Moreover, in [3], the call was inactive.

With `CCC1Nc2cc(Cl)c(S(N)(=O)=O)cc2S(=O)(=O)N1` (configuration not stated), the max response in [1] is 7.47%. For the same compound, the Potency entry in test [2], in test [4], in test [5], in test [6] and in [10] was “inactive” throughout. In test [3], the call was inactive.

In the case of `Cc1cc(CC(=O)O)c(C)n1-c1ccc(Cl)cc1`, in test [1], the max response was -9.92%. The Potency result in test [2], in test [4], in test [5], in test [6] and in test [10] was “inactive” throughout. The call in test [3] was inactive.

On to `Cn1c(=O)c2[nH]c(Br)nc2n(C)c1=O`, for which, in [1], the max response is -3.24%. For the same compound, the Potency result in test [2], in test [4], in test [5], in test [6] and in test [10] was “inactive” throughout. In addition, in test [3], the result was inactive.

For `CC(=O)Nc1ccc(S(=O)(=O)Nc2ccc([N+](=O)[O-])cc2)cc1`, the max response in test [1] is 3.59%. Also, the Potency result in [2], in test [4], in test [5], in test [6] and in [10] was “inactive” each time. In [3], the call was inactive.

Regarding `N#CCC(=O)NN`, in [1], the max response is -7.78%. Moreover, the Potency result in test [2], in test [4], in [5], in [6] and in [10] was “inactive” each time. Further, the compound was classed as inactive in test [3].

As for `CC(C)[C@@H]1CC[C@@H](C)CC1=O`, the max response in [1] was -7.98%. For the same compound, the Potency result in test [2], in [4], in test [5], in [6] and in test [10] was “inactive” in each case. Besides, in test [3], the compound was classed as inactive.

For `O=C(O)CCNC(=O)c1ccccc1`, in test [1], the max response is 7.27%. Also, the Potency result in [2], in [4], in test [5], in [6] and in test [10] was “inactive” each time. Moreover, in test [3], the compound was called inactive.

As for `C=CCN1CCc2nc(N)sc2CC1`, the max response in test [1] was 14.4%. In addition, the Potency entry in test [2], in test [4], in [5], in test [6] and in test [10] was “inactive” in each case. Also, the outcome in [3] was inactive.

Take `CC(=O)O[C@H]1C[C@@H]2CC[C@@H]3[C@H](CC[C@@]4(C)[C@H]3C[C@H]([N+]3(C)CCCCC3)[C@@H]4OC(C)=O)[C@@]2(C)C[C@@H]1N1CCCCC1`: the max response in test [1] is -2.39%. Besides, the Potency result in test [2], in [4], in test [5], in test [6] and in test [10] was “inactive” each time. For the same compound, the outcome in [3] was inactive.

For `Cc1ccc(S(=O)(=O)NC(=O)NC2CCCC2)cc1`, in [1], the max response is 3.98%. For the same compound, the Potency result in test [2], in test [4], in [5], in [6] and in test [10] was “inactive” each time. Also, the call in test [3] was inactive.

On to `CC(=O)Nc1ccc(OC(=O)c2ccccc2OC(C)=O)cc1`, for which, in test [1], the max response is 12.6%. Also, the Potency entry in [2], in [4], in test [5], in test [6] and in test [10] was “inactive” each time. Besides, the outcome in test [3] was inactive.

For the compound `C[N+]12CCC(CC1)C(OC(=O)C(O)(c1ccccc1)c1ccccc1)C2` (configuration not stated), the max response in test [1] is -5.86%. The Potency result in [2], in test [4], in test [5], in [6] and in test [10] was “inactive” in each case. For the same compound, the compound was classed as inactive in [3].

Turning to `C[C@H]1[C@H]2CC[C@H]3[C@@H]4CC=C5C[C@@H](N(C)C)CC[C@]5(C)[C@H]4CC[C@]23CN1C`, in test [1], the max response was -6.8%. For the same compound, the Potency entry in test [2], in [4], in test [5], in test [6] and in test [10] was “inactive” throughout. In addition, the outcome in test [3] was inactive.

In the case of `O=C1OC(CN2CCOCC2)CN1/N=C/c1ccc([N+](=O)[O-])o1` (configuration not stated), the max response in [1] was -7.98%. Moreover, the Potency result in test [2], in test [4], in test [5], in test [6] and in [10] was “inactive” in each case. Moreover, in test [3], the result was inactive.

Regarding `Nc1ccc(C(=O)NCC(=O)O)cc1`, the max response in test [1] is 6.7%. Besides, the Potency result in test [2], in [4], in test [5], in test [6] and in test [10] was “inactive” throughout. Also, the outcome in test [3] was inactive.

The record behind these values is PubChem BioAssay (NCATS).
